Experimental data reported in ChEMBL document CHEMBL3988442, “University of Dundee, Small-Polar-MMV Screening Library” (2021).
Hit rate of the full screen: of about 38,000 compounds, about 1,200 (3.2%) showed an effect of 50% or more. The median lay at about -58%. The entries come from a sample that favours strong results as a whole.

The molecules below were run on Plasmodium falciparum (assay: Calibr Malaria Delayed Death Assay SOP). Settings: concentration 4.99e-06 (unit not given; other assays of the set use mol/L).
Format: functional, organism-based
Design: scale not given: in the data most compounds retested in dose-response had high values

Row | Compound | Percent Effect [%]
1 | O=C1CC(CNc2cncc(Br)c2)c2ccccc2N1 (centres undefined) | 9.989
2 | NC(=O)C1CCN(CCCNC(=O)Nc2nccs2)CC1 | -52.35
3 | COc1c(C)cnc(CN2CCn3c(nnc3C3CC3)C2)c1C | -38.06
4 | COCCN1C[C@@H]2[C@@H](OC)CCN(Cc3ccncc3)[C@@H]2C1.O=C(O)C(F)(F)F.O=C(O)C(F)(F)F.O=C(O)C(F)(F)F | 24.39
5 | O=C(C1CCOCC1)N1C[C@H](OCc2cccnc2)[C@H]2COC[C@H]21 | -121.2
6 | Cc1nnc(NCC2(c3ccccc3)CCC2)c(C#N)c1C | -38.66
7 | CCN(C)CC1CCN(C(=O)Nc2ccc(C)cc2)C1 (centres undefined) | -13.91
8 | COc1cc2c(cc1CNC(=O)Cc1ccc(C)nc1)OC(C)C2 (centres undefined) | -97.01
9 | Cc1nonc1OCCNC(=O)CCCc1ccc(Cl)cc1 | -154.2
10 | CNc1cc(N2CCCC2CNCc2cccc(C#N)c2)ncn1 (centres undefined) | -40.51
11 | O=C(c1cc(-c2ccn(CC3CC3)n2)n2ccccc12)N1CCOCC1 | 67.86
12 | c1ccc(OCCCNCc2cccs2)nc1 | 17.97
13 | CN(Cc1ccc(N(C)C)cc1)C(=O)NCc1nnc2n1CCC2 | -107.1
14 | Cc1noc(C)c1C(C)NC(=O)N1CCN(c2cccs2)CC1 (centres undefined) | -38.18
15 | COc1ccccc1OCCC(=O)NC1CCc2nc(C)cn2C1 (centres undefined) | -82.15
16 | CC(C)(C)c1cnc(CN2CCC(CO)CC2)o1 | -57.31
17 | Cc1cc(F)ccc1N1CCC(N2C[C@@H](C)[C@@](C)(O)C2)CC1 | 37.17
18 | CCCn1nnc(NCc2ccc(-c3ccc(Br)cc3)o2)n1 | -170.9
19 | CCN1CCN(c2ccc(F)cc2C(C)NCc2nc(C)no2)CC1 (centres undefined) | 4.183
20 | Cn1cnc(S(=O)(=O)N2CCN(Cc3ccco3)CC2)c1Cl | -15.28
21 | Cc1cc2nc(C(C)C)cc(N3CCN(c4ccc(O)cc4)CC3)n2n1 | -69.46
22 | CNC(=O)c1cnc2c(C)csc2c1 | -145.8
23 | CNC(=O)[C@@H]1C[C@@H]2CCN(Cc3ccoc3)C[C@H]2O1 | -25.74
24 | O=C(c1ccc(=O)[nH]c1)N1CCCC1c1nc2cc(F)ccc2[nH]1 (centres undefined) | -157.5
25 | CCC(C)[C@H](N)c1nnc(SCC(=O)Nc2ccc(C)cc2C)o1.Cl (some centres undefined) | -23.34

Row | Compound | Percent Effect [%]
26 | CC(C)NC(=O)CNC(C)c1c(F)cccc1Cl (centres undefined) | -63.71
27 | CCC(Nc1cccc(Oc2ccccn2)c1)C(N)=O (centres undefined) | -89.12
28 | Cn1cc(NC(=O)CNC(=O)N2CCN(c3ccc(Cl)cc3)CC2)cn1 | 2.407
29 | c1ccn2c(C3CCCN(c4ncnc5c4CCNC5)C3)nnc2c1 (centres undefined) | 74.94
30 | O=C(c1cccnc1)N1CCC2(CC1)CN(c1ccccn1)CCO2 | -57.82
31 | Cc1cccc(S(=O)(=O)NCC(C)N2CCN(C)CC2)c1Cl (centres undefined) | 80.79
32 | Clc1ccc(C2(NCc3noc(C4CC4)n3)CCCC2)cc1 | 66.68
33 | COCCCn1ccc(NC(=O)NCCCn2ccnc2)n1 | -63.56
34 | CN1CCN(Cc2ccccc2Oc2nccc3occc23)CC1 | 77.3
35 | Cc1ncc(CN2CCCC2)c2cc(C(=O)c3ccc(Br)cc3)oc12.Cl | 66.17
36 | COc1ccsc1C(=O)NCCN1CCOCC1 | -115.8
37 | O=C1Nc2ccccc2/C1=C1\CCCCN1 | -131
38 | COc1ccc(-n2cccn2)c(CN2CCOCC(CN(C)C)C2)c1 (centres undefined) | 78.01
39 | Cc1ocnc1C(=O)N1CC[C@@H](O)[C@@H](O)[C@H](N2CCC(F)(F)CC2)C1 | -140.1
40 | c1ccc(Cn2cc(CNc3ncnc4c3CCNCC4)cn2)cc1 | -75.72
41 | CCOCC1CN(C(=O)c2cccc(C)n2)Cc2cnn(C)c21 (centres undefined) | -41.72
42 | COCCN1CCC(CNC(=O)CCc2cc(F)ccc2F)C1 (centres undefined) | -6.086
43 | COCCOCC(=O)Nc1ccnn1-c1ccc(Cl)cc1 | -102.7
44 | CC1(C)CCN1C(=O)c1cc(F)cc2[nH]cnc12 | -143.1
45 | COc1ccc(C[C@H]2CN(Cc3ccoc3)CC[C@@H]2OC)cc1.O=C(O)C(F)(F)F | 63.43
46 | CC(C)OCc1nn(C)c2c1CCN(CC1CC1)C2.O=C(O)C(F)(F)F | -24.03
47 | Cc1cn2c(n1)C(CNCC1=Cc3ccccc3OC1)CCC2 (centres undefined) | 78.44
48 | COCCN(CC1CCCN(C2Cc3ccccc3C2)C1)C(=O)COC (centres undefined) | 37.76
49 | CC(C)Oc1cccc(CC(=O)NC2CCN(CC(N)=O)CC2)c1 | -80.49
50 | OC1(CN2CCc3nnc(Cc4cccnc4)n3CC2)CCCNC1 (centres undefined) | -87.58

Row | Compound | Percent Effect [%]
51 | C1CCN(CCOC2CCNCC2)CC1 | -37.31
52 | Cn1ccnc1NC[C@@H]1CCC[C@@H]2CN(Cc3cccnc3)C[C@@H]21.O=C(O)C(F)(F)F | -26.47
53 | Cc1cc(N(Cc2cccs2)C2CC2)n2nc(C(F)(F)F)nc2n1 | 65.64
54 | O=C(Nc1cn[nH]c1)N1CCCCCC1c1ccncc1 (centres undefined) | -103.8
55 | COc1ccccc1C(=O)Nc1c(F)c(C(=O)NCCC(C)C)nn1C | -92.84
56 | CN1CCN(C(=O)c2occc2CN2C(=O)Cc3ccccc32)CC1 | 53.65
57 | O=C(c1ccc(F)c(Cl)c1)N1C[C@@H]2CC[C@H](C1)N(Cc1ccccc1)C2 | 73.05
58 | Cc1ccc2[nH]c(-c3cn(C4CCNCC4)nn3)nc2c1C | 85.1
59 | N#CC1(C(=O)N2CCOC(c3ccc(F)cc3)C2)CCCC1 (centres undefined) | -26.56
60 | CCc1nc(C)sc1CN1CC[C@@](O)(C2CC2)[C@H](C)C1 | -41.51
61 | CS(=O)(=O)N1CC[C@H](c2nc3ccc(C(F)(F)F)cc3[nH]2)C1 | -89.81
62 | O=C(C1=CCCC1)N1C[C@@H]2COC[C@]2(COCC2CC2)C1 | -77.68
63 | COc1ncc(C2(O)CCN(Cc3cc(F)ccc3F)CC2)c(OC)n1.Cl | -42.34
64 | Cn1cc(CN2CCC3(CCCCN3S(C)(=O)=O)CC2)cn1 | -156.9
65 | Fc1cccc(N2CCCC3(C2)CN(c2ncccn2)CCO3)c1.O=C(O)C(F)(F)F.O=C(O)C(F)(F)F (centres undefined) | 69.94
66 | CC(C)(O)CSCCNCc1ccc(Cl)c2cccnc12 | 66.02
67 | NCC(=O)N1CCC(c2cncc(Oc3cccnc3)n2)CC1 | -100.1
68 | O=C(O)C(F)(F)F.O=C(O)C(F)(F)F.O=C(O)C(F)(F)F.O=C(c1ccncc1)N1CCN(Cc2cccnc2)c2ncccc2C1 | -102.4
69 | CCS(=O)(=O)N1CCC2(CCN(Cc3nccs3)CC2)CC1.O=C(O)C(F)(F)F | -47.71
70 | CN(Cc1ccco1)Cc1cncc2c1CCN(S(C)(=O)=O)C2.Cl.Cl | -71.86
71 | CCS(=O)(=O)c1ccccc1C(=O)N1CCCC(n2cccn2)C1 (centres undefined) | -21.75
72 | C=C(C)CN1CCCC(NS(C)(=O)=O)C1 (centres undefined) | -112.5
73 | Cc1nn(C)c(N(C)C)c1CNC1CCOc2c(F)cccc21 (centres undefined) | -94.95
74 | O=C(Nc1ccccc1Oc1cccc(F)c1)C1CCS(=O)(=O)C1 (centres undefined) | -81.74
75 | COC(=O)c1ccc(C(=O)N2CCC(c3nnc(C)s3)CC2)cc1 | -39.58

Row | Compound | Percent Effect [%]
76 | COc1ccc(C(C)NCc2ccnn2C)cc1Cn1cccn1 (centres undefined) | -53.25
77 | Fc1ccc2c(c1)C1(CCNCC1)CC2OCC1CC1 (centres undefined) | 69.13
78 | CS(=O)(=O)NCc1nnc2n1CCN(Cc1nccs1)C2 | -79.56
79 | CCn1nc(C)c2nc(C(C)C)nc(N3CCC(O)CC3)c21 | -68.6
80 | CCOCc1nc2c(c(N(C)Cc3nonc3C)n1)CCNCC2 | 45.51
81 | CCC1(CNC(=O)NC(c2nnc3n2CCC3)C(C)C)CCC1 (centres undefined) | -142
82 | Fc1cnc(N2CCCC3(CN(Cc4ccccc4)CCO3)C2)nc1.O=C(O)C(F)(F)F (centres undefined) | -95.68
83 | C[C@@H]1CN(Cc2cc(C3CCCCC3)no2)CC[C@]1(C)O | -5.788
84 | c1ccc(COCC2CN(Cc3ccsc3)Cc3nccn3C2)nc1 (centres undefined) | 1.035
85 | Cc1nccn1-c1ccc(C(C)NCc2ncc[nH]2)cc1 (centres undefined) | -35.75
86 | c1cnc(N2CCCC(c3n[nH]c4ncccc34)C2)nc1 (centres undefined) | -55.39
87 | Cc1cnc(N2C[C@H]3CCCC(N(C)Cc4ccccn4)[C@H]3C2)nc1.O=C(O)C(F)(F)F (some centres undefined) | -10.03
88 | c1cc(N2CCSCC2)ccc1CNc1cncc2nnnn12 | -124.6
89 | CNS(=O)(=O)c1cccc(C(C)NCc2ccc(F)cc2F)c1 (centres undefined) | -6.511
90 | Cn1ccnc1CN1CCN(CC(O)c2ccc(F)c(F)c2)CC1 (centres undefined) | -68.2
91 | Cc1ccccc1CS(=O)(=O)NCCCN1CCCC1 | 22.31
92 | Fc1ccc(CN2CCCC3(CCN(Cc4ncc[nH]4)C3)C2)cc1F (centres undefined) | 59.25
93 | Cn1ccnc1CN1CCCC(CCc2ccc(F)c(F)c2)C1 (centres undefined) | 73.33
94 | Cc1c(C(=O)N2CCCC2c2cnn(C)c2)cnn1-c1ccccc1 (centres undefined) | -71.93
95 | COc1cccc(CN(C)Cc2cc(C#N)ccc2F)c1OC | -37.67
96 | Cn1cnc(S(=O)(=O)N2CC3(CCN(c4ccccc4)C3)C2)c1.O=C(O)C(F)(F)F | 1.109
97 | CN(C)c1nc(N2CCCC2)nc2c1CCN(Cc1nccn1C)CC2.O=C(O)C(F)(F)F | 3.003
98 | CCc1c(C)sc2ncnc(N3CCN(C4CCOCC4)CC3)c12 | 31.3
99 | CC(O)(CN1CCC(O)CC1)c1cccc(C(F)(F)F)c1 (centres undefined) | 56.04
